# Measured values from PubChem BioAssay (NCI).
# About 79,000 compounds went through this panel and 15% of them were active in at least one assay; those are over-represented in the sample as a whole. Unmarked numbers belong to inactive results. Calls of active or inactive are those of the source. Rule as the data show it: active = growth inhibition above about 70%; inactive = the rest.
# Columns and labels:
# [1] = NCI Yeast Anticancer Drug Screen. Data for the rad50 strain (AID 155);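 also: 0% = growth of vehicle-only cultures of the same strain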; details: S. cerevisiae rad50 strain growth inhibition, stronger effect = higher value
# In short: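 DNA repair mutant yeast, compound exposure, growth read-out; inhibition is taken relative to vehicle.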
# [2] = NCI Yeast Anticancer Drug Screen. Data for the mec2-1 strain (AID 157); details: S. cerevisiae mec2-1 strain, stronger effect = higher value
# In short: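 Using mec2-1 yeast: add compound, measure growth, express inhibition versus vehicle-treated cultures.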
# [3] = NCI Yeast Anticancer Drug Screen. Data for the sgs1 mgt1 strain (AID 161);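 also: 0% = growth of cultures given vehicle only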; details: S. cerevisiae sgs1 mgt1 strain, stronger effect = higher value
# In short: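 Percent growth inhibition was derived by comparing compound-exposed mutant yeast with vehicle-exposed cultures. The strain carries alterations in DNA damage repair.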
# [4] = NCI Yeast Anticancer Drug Screen. Data for the cln2 rad14 strain (AID 165);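 also: 0% = growth equal to vehicle treated cultures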; details: S. cerevisiae cln2 rad14 strain, stronger effect = higher value
# In short: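 Yeast strain cln2 rad14, bearing defects in cell cycle control and DNA repair, serves as the test system; values reflect growth inhibition compared with vehicle.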
# [5] = NCI Yeast Anticancer Drug Screen. Data for the bub3 strain (AID 167); details: S. cerevisiae bub3 mutant strain, stronger effect = higher value
# In short: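 In this screen, a yeast mutant lacking normal mitotic checkpoint function is challenged with compound. Relative growth versus vehicle gives the inhibition value.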
# [6] = NCI Yeast Anticancer Drug Screen. Data for the mlh1 rad18 strain (AID 175); details: S. cerevisiae mlh1 rad18 strain growth inhibition, stronger effect = higher value
# In short: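 Steps: expose repair-defective yeast to compound; measure growth; express inhibition against vehicle-treated controls.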
# [7] = at 5.0 µM (retest, dose inferred, filed as 0.5)
# [8] = at 50.0 µM (retest, dose inferred, filed as 5.0)
Compound,"growth inhibition [1, 7]","growth inhibition [1, 8]",growth inhibition ([1]; at 50.0 µM),"growth inhibition [2, 7]","growth inhibition [2, 8]",growth inhibition ([2]; at 50.0 µM),"growth inhibition [3, 7]","growth inhibition [3, 8]",growth inhibition ([3]; at 50.0 µM),"growth inhibition [4, 7]","growth inhibition [4, 8]",growth inhibition ([4]; at 50.0 µM),"growth inhibition [5, 7]","growth inhibition [5, 8]",growth inhibition ([5]; at 50.0 µM),"growth inhibition [6, 7]","growth inhibition [6, 8]",growth inhibition ([6]; at 50.0 µM)
O/N=C(/CCc1ccccc1Cl)c1ccccc1,3%,34%,94% (active),-5%,55%,93.6% (active),3%,75% (active),96.3% (active),-2%,41%,90.1% (active),6%,61%,87.2% (active),1%,80% (active),93.3% (active)
CCCCCCCCCCN(CCCCCCCCCC)C(=O)COc1c2cc(C(C)(C)C)cc1Cc1cc(C(C)(C)C)cc(c1OCC(=O)N(CCCCCCCCCC)CCCCCCCCCC)Cc1cc(C(C)(C)C)cc(c1OCC(=O)N(CCCCCCCCCC)CCCCCCCCCC)Cc1cc(C(C)(C)C)cc(c1OCC(=O)N(CCCCCCCCCC)CCCCCCCCCC)C2,98% (active),92% (active),85.8% (active),98% (active),95% (active),89.3% (active),99% (active),95% (active),89% (active),98% (active),94% (active),87.3% (active),99% (active),94% (active),87.8% (active),97% (active),92% (active),84.8% (active)
CNS(=O)(=O)c1ccccc1C=C(c1ccccc1)c1ccccc1,2%,90% (active),93.1% (active),-12%,93% (active),86.2% (active),4%,93% (active),94% (active),2%,89% (active),65.8%,-11%,92% (active),81.8% (active),-2%,91% (active),94.1% (active)
Cc1ccc(S(=O)(=O)OCCCCOS(=O)(=O)c2ccc(C)cc2)cc1,0%,4%,76% (active),-7%,-3%,26.1%,-6%,4%,15.7%,2%,-5%,28.4%,-2%,2%,-17.2%,2%,1%,15.1%
O=C(/N=C1\N=Nc2nc(C(C(=O)c3cccs3)c3nc4n(c3O)/C(=N/C(=O)Nc3ccc(Cl)cc3)N=N4)c(O)n21)Nc1ccc(Cl)cc1 (stereo not given),-22%,5%,38.7%,-12%,23%,63.4%,-1%,7%,66.2%,-33%,7%,63.6%,-38%,27%,66.8%,-27%,43%,49.3%
CCOC(=O)C(N=Nc1ccc(Br)c(C)c1)C(C)=O (stereo not given),-4%,81% (active),92.2% (active),-7%,27%,84.1% (active),1%,92% (active),98% (active),11%,50%,76.8% (active),-6%,64%,88% (active),4%,88% (active),97.5% (active)
Cc1cccc2c1nc1ccccc1[n+]2C,-2%,97% (active),98.3% (active),7%,97% (active),97.7% (active),-2%,97% (active),98.5% (active),2%,96% (active),87.8% (active),-2%,91% (active),98.2% (active),6%,95% (active),97.5% (active)
COc1ccc([N+](=O)[O-])cc1NC(=O)Nc1ccc(C(=O)OCC(C)C)cc1,11%,36%,48.8%,3%,53%,70.2% (active),3%,48%,68.2%,-10%,56%,57%,-5%,47%,45.3%,13%,3%,74.9% (active)
CC(=O)c1sc2c(c1O)c(=O)n(-c1ccccc1)c(=S)n2-c1ccccc1,-4%,75% (active),68.3%,19%,83% (active),67.4%,10%,88% (active),75.5% (active),16%,95% (active),80% (active),25%,94% (active),58.4%,-11%,87% (active),29.9%
Oc1ccc(Cc2cc(Cl)cc(Cl)c2O)cc1Cl,84% (active),100% (active),99.5% (active),84% (active),99% (active),99.7% (active),68%,99% (active),99.4% (active),91% (active),99% (active),99.3% (active),70% (active),100% (active),99.3% (active),94% (active),100% (active),99.2% (active)
